The entries come from a sample that favours hits as a whole.
Menin MLL FP FL: qHTS Assay for Inhibitors Targeting the Menin-MLL Interaction in MLL Related Leukemias: Competition With Fluorescein Labeled MLL-derived Peptide | Fluorescence polarization, fluorescein-MLL peptide displacement from menin | FP activity change, % at 61.4 µM | 290,000 tested, under 10 active | AID 1766, 2009; active means well fitted curve in the direction sought with a large enough effect in the polarisation, not every such curve was filed as active; inconclusive means small, poorly fitted or top-dose-only effect, or effect the other way, or a change in a side signal; inactive means no such curve, though single readings can be large or run the other way; the % refers to the polarisation; further: % of control where 0% means no effect
Menin-MLL TR inh: qHTS Assay for Inhibitors Targeting the Menin-MLL Interaction in MLL Related Leukemias: Competition With Texas Red Labeled MLL-derived Mutant Peptide; AID 1768, 2009; actives 0.23% (n = 270,000); Menin + Texas Red MLL mutant peptide, fluorescence polarization; O00255; Potency, µM (doses to about 61.6 µM), inactives show top-dose FP activity change, negative = inhibition, usual class: inhibitors; active means well fitted inhibition curve with a large enough effect in the polarisation, with a control signal flat, not every such curve was filed as active; inconclusive means small, poorly fitted or top-dose-only effect, or effect the other way, or a change in a side signal; inactive means no such curve, though single readings can be large or run the other way; the % refers to the polarisation; further: potency means the concentration at half of the fitted maximal effect; % of control where 0% means no effect
Lamin A splicing: qHTS Assay for Modulators of Lamin A Splicing | Potency, µM (doses to about 46.1 µM), without a hit: at the highest dose ratio change, negative = inhibition, usual class: inhibitors | actives 0.01% (n = 200,000) | HeLa LMNA splicing GFP/RFP minigene ratio, 48 h; active means well fitted inhibition curve with a large enough effect in the signal ratio, with a control signal flat, not every such curve was filed as active; inconclusive means small, poorly fitted or top-dose-only effect, or effect the other way, or a change in a side signal; the % refers to the signal ratio; further: potency means the concentration at half of the fitted maximal effect; on the % scale 0 is the no-effect control and ±100 the full control effect
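S3 HeLa cells stably expressing lamin A-EGFP splicing minigene plus DsRed2, 600 cells/well, 48 h compound exposure at 37C. Laser-scanning cytometry; analysed as GFP (500-530 nm)/RFP (575-640 nm) total intensity ratio; 0.5% DMSO vehicle.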
CXXC DNA block: qHTS Fluorescence Polarization Assay for Inhibitors of MLL CXXC domain - DNA interaction; Histone-lysine N-methyltransferase 2A (Homo sapiens), Q03164; MLL-CXXC / FITC-HOXA9 DNA fluorescence polarization; Potency, µM (series often up to 115 µM), for the others: at the top dose activity change, negative = inhibition, usual class: inhibitors; actives 0.037% (n = 290,000); AID 2662, 2010; active means well fitted inhibition curve with a large enough effect in the polarisation, with a control signal flat, not every such curve was filed as active; inconclusive means small, poorly fitted or top-dose-only effect, or effect the other way, or a change in a side signal; inactive means no such curve, though single readings can be large or run the other way; the % refers to the polarisation; further: potency means the concentration at half of the fitted maximal effect
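Steps: dispense CXXC domain solution (7 uM) → pin compounds or unlabeled HOX-A9 DNA control → 5 min ambient → add FLSN-HOX-A9 solution (50 nM) → spin → 30 min ambient → fluorescence polarization. Tris pH 7.5/NaCl/DTT/BSA buffer.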
Numbers without * were called inactive; [ ] = remark or other dose.

For Cc1noc(C)c1-c1ccc2ncnc(NCc3ccco3)c2c1 the results were Menin MLL FP FL 3 and Menin-MLL TR inh -9%.
Screening COc1ccc(OC)c(-c2csc(NC(=O)C3c4ccccc4Oc4ccccc43)n2)c1 returned Menin MLL FP FL 7, Menin-MLL TR inh 14µM*, Lamin A splicing inconclusive and CXXC DNA block 11%.
For Cc1ccc(/C=C/C2=CC3(C)CC2(C)C(c2ccc(C)cc2)CC3=O)cc1 (stereo not given) the results were Menin MLL FP FL -2[11.7 µM] and Menin-MLL TR inh 10µM*.
`CCCN1C(=O)/C(=C/c2c(NCCCOCC)nc3c(C)cccn3c2=O)SC1=S` gave Menin MLL FP FL inconclusive, Menin-MLL TR inh 8.9µM*, Lamin A splicing 8% and CXXC DNA block inconclusive.
COC(=O)c1ccc(C(NC(=O)c2ccccc2)[C@]2(C)C[C@H]2C2CCCCC2)cc1 (stereo not given in full) was read as Menin MLL FP FL -2 and Menin-MLL TR inh 12%.
COc1ccc(C(=O)c2c(N)sc3c2CCN(C)C3)cc1 was read as Menin MLL FP FL inconclusive, Menin-MLL TR inh 14µM* and CXXC DNA block inconclusive.
For CC(C)c1cc(C(C)C)c(S(=O)(=O)Nc2cccc3cccnc23)c(C(C)C)c1 the results were Menin MLL FP FL -3 and Menin-MLL TR inh -3%.
`Cc1ccc(N=C2C(=O)Nc3ccccc32)cc1` gave Menin MLL FP FL -2, Menin-MLL TR inh -6% and CXXC DNA block 3%.
Screening Cc1ccc2nc(NC(=O)c3cccc(-c4cc5ccccc5oc4=O)c3)sc2c1 returned Menin MLL FP FL 0, Menin-MLL TR inh 22µM*, Lamin A splicing inconclusive and CXXC DNA block 13%.
Screening CCCN1C=CC(=C/C=C(\C#N)C(=O)OCC)C=C1 returned Menin MLL FP FL inconclusive, Menin-MLL TR inh 17%, Lamin A splicing inconclusive and CXXC DNA block inconclusive.
`CNc1ncc(C(=O)c2ccc(Cl)c(Cl)c2)s1` gave Menin MLL FP FL 0, Menin-MLL TR inh 4%, Lamin A splicing 1% and CXXC DNA block 8%.
O=C(O)c1cc(=O)c2c3nc4ccccc4oc-3cc(=O)c2[nH]1 was read as Menin MLL FP FL 9, Menin-MLL TR inh 40µM* and CXXC DNA block -12%.
`Cc1ccc(S(=O)(=O)NCCn2c(C)cc3ccccc32)cc1` gave Menin MLL FP FL -24, Menin-MLL TR inh 28µM*, Lamin A splicing -7% and CXXC DNA block -6%.
Screening C(C#CCCCCCCCCC[n+]1ccccc1)#CCCCCCCCCC[n+]1ccccc1 returned Menin MLL FP FL -7, Menin-MLL TR inh 32µM* and CXXC DNA block 15%.
For C=C[C@@H](C1=CC(=O)C(OC)=C(OC)C1=O)c1ccccc1 the results were Menin MLL FP FL 3 and Menin-MLL TR inh 2%.
Cc1noc(C)c1-c1ccc2ncnc(NCc3cccnc3)c2c1 was read as Menin MLL FP FL 1, Menin-MLL TR inh 6% and Lamin A splicing 4µM*.
Screening Cc1ccn2c(Nc3ccc4c(c3)OCO4)c(-c3ccccn3)nc2c1 returned Menin MLL FP FL inconclusive, Menin-MLL TR inh 35µM*, Lamin A splicing inconclusive and CXXC DNA block inconclusive.
Screening CC(=O)Nc1nc(-c2cccc3ccccc23)cs1 returned Menin MLL FP FL 2, Menin-MLL TR inh 8% and CXXC DNA block -4%.
For Fc1ccc(-[n+]2nc(Nc3ccccc3)sc2-c2c3ccccc3cc3ccccc23)cc1 the results were Menin MLL FP FL -5, Menin-MLL TR inh inconclusive and CXXC DNA block inconclusive.
Screening CSc1nnc(NC(=O)c2nc(S(=O)(=O)Cc3cccc(C)c3)ncc2Cl)s1 returned CXXC DNA block -10%.
`Cc1cc(C)cc(N2CCn3c2nc2c3c(=O)n(CCc3ccccc3)c(=O)n2C)c1` gave Lamin A splicing 1.8µM*.
Cc1ccc(NCc2ccccc2O)cc1 was read as Menin MLL FP FL 0, Menin-MLL TR inh 12%, Lamin A splicing 12% and CXXC DNA block -9%.
Screening COc1ccc(NC(=O)/C(C#N)=C/c2ccc(OCc3ccccc3F)cc2)cc1 returned Menin MLL FP FL 10, Menin-MLL TR inh 18µM*, Lamin A splicing 3% and CXXC DNA block 6%.
For O=C(CSc1nnc2c3ccccc3c3ccccc3c2n1)Nc1ccccc1F the results were Menin MLL FP FL 5, Menin-MLL TR inh inconclusive, Lamin A splicing 5% and CXXC DNA block 20%.
For Cc1ccc(CNc2ccc(O)cc2)cc1 the results were Menin MLL FP FL 4, Menin-MLL TR inh 18µM* and Lamin A splicing inconclusive.
CC[C@@]1(O)C[C@H](O[C@H]2C[C@@H](N(C)C)[C@@H](O[C@H]3C[C@@H](O)[C@@H](O[C@H]4CCC(=O)[C@@H](C)O4)[C@@H](C)O3)[C@@H](C)O2)c2c(cc3c(c2O)C(=O)c2c(O)cccc2C3=O)[C@H]1C(=O)OC was read as Menin MLL FP FL inconclusive, Menin-MLL TR inh -14% and CXXC DNA block inconclusive.
Cc1ccc(CNC(=O)c2c(-c3ccccc3F)noc2C)o1 was read as Lamin A splicing 10%[46 µM].
For COC(=O)CSc1nnc(-c2ccc(NS(=O)(=O)c3ccccc3)cc2)o1 the results were Menin MLL FP FL -1, Menin-MLL TR inh -8%, Lamin A splicing 1% and CXXC DNA block -10%.
`COC(=O)c1cc2c(-c3ccccc3)c(C)c3ccccn3c-2c1C(=O)OC` gave Menin MLL FP FL inconclusive, Menin-MLL TR inh 35µM*, Lamin A splicing inconclusive and CXXC DNA block -1%.
For COc1cc(/C=N/NS(=O)(=O)c2ccc(C)c([N+](=O)[O-])c2)cc([N+](=O)[O-])c1O the results were Menin MLL FP FL -8, Menin-MLL TR inh 25µM* and CXXC DNA block 8%.
O=C(CCC(=O)OCC(=O)c1ccc(-c2ccccc2)cc1)Nc1cccc(Cl)c1 was read as Menin MLL FP FL -1, Menin-MLL TR inh 25µM*, Lamin A splicing -1% and CXXC DNA block 19%.
`CCCCn1cnc2c(c(-c3ccccc3)c(-c3ccccc3)n2Cc2ccco2)c1=N` gave Menin MLL FP FL 1 and CXXC DNA block 1%.
For O=C(CCC(=O)OCC(=O)c1ccccc1)Nc1cccc2cccnc12 the results were Menin MLL FP FL 2, Menin-MLL TR inh -13%, Lamin A splicing -6% and CXXC DNA block -1%.
For CC(C)[C@H](NC(=O)[C@H](CC(=O)O)NC(=O)CNC(=O)[C@@H](N)CCCN=C(N)N)C(=O)O the results were Menin MLL FP FL 7 and Menin-MLL TR inh 13%.
For NC(=O)[C@H]1CCCN1C(=O)[C@H](Cc1cnc[nH]1)NC(=O)[C@@H]1CCC(=O)N1 the results were Menin MLL FP FL 0 and Menin-MLL TR inh 12%.
COc1ccc(NC=O)c(C(=O)CCNC(C)=O)c1 was read as Menin MLL FP FL -1 and Menin-MLL TR inh -1%.
Screening Cc1csc(NC(=O)CSc2nnc(NC(=O)COc3ccccc3)s2)n1 returned Menin MLL FP FL 3, Menin-MLL TR inh 40µM*, Lamin A splicing 3% and CXXC DNA block 8%.
For Oc1ccc2ccccc2c1-c1sc(Nc2ccccc2)n[n+]1-c1ccc(F)cc1 the results were Menin MLL FP FL inconclusive, Menin-MLL TR inh 16µM* and CXXC DNA block inconclusive.
